From PubChem
An excerpt weighted towards active compounds, which were near 21% of everything screened.
Shiga inhibitor = Shiga toxin inhibition; inhibition, % at 38.7 µM; AID 2315; hit rate 9.2% among 290,000; Vero cells, Shiga toxin protein synthesis inhibition reporter; in the data active = inhibition mostly above about 28%, no sharp cut-off; inactive = mostly below about 43%; note: 0% is about no effect
Sm TGR inh = inhibitors of Schistosoma mansoni thioredoxin glutathione reductase. purified TGR, DTNB reduction, TNB absorbance 405 nm. Potency, µM (top dose mostly 114 µM), inactives show at the highest dose activity change, negative = inhibition, most hits filed as inhibitors. Q962Y6. hit rate 3% among 360,000; note: potency is the fitted concentration of half-maximal effect; % is set by controls: 0 for no effect and ±100 for the full control effect; nearly all actives have a fitted effect of over 60% in size
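Kinetic colorimetric format: TGR-catalysed, NADPH-driven DTNB reduction monitored via TNB absorbance. Enzyme dispensed at 20 nM; compound exposure 15 min at room temperature before reaction start.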
NS1 function inh = blocks influenza NS1 protein function. Potency, µM (top dose mostly 46.1 µM), for the others: top-dose activity, positive = more growth. hit rate 0.4% among 270,000; calls by dose curve; note: potency is the fitted concentration of half-maximal effect; actives are rising curves; nearly all actives have a fitted effect of over 50% in size
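A cell-based growth assay was used: compounds that relieve NS1-induced slow growth of budding yeast raise OD600. Assay medium was yeast nitrogen base with ammonium sulphate and -URA supplement, pH 6.0, with 2% galactose.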
Pf growth 96h = P. falciparum growth inhibition at 96 hour, primary screen for plastid delayed-death inhibitors; AID 504834; hit rate 6.9% among 320,000; Potency, µM (titrated, usually from 28.7 µM), for inactives: at the highest dose activity change, negative = inhibition, actives largely listed as inhibitors; P. falciparum luciferase reporter growth, 96 h; note: potency is the fitted concentration of half-maximal effect; % is set by controls: 0 for no effect and ±100 for the full control effect
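Cell-based qHTS: luciferase-tagged P. falciparum in erythrocytes (2% hematocrit, 0.05% parasitemia final) incubated with compounds for 96 hours, 37 C, 5% CO2; luciferase detection reagent then added and luminescence measured.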
Pf growth 48h = inhibits P. falciparum growth in the first generation, 48 h; P. falciparum luciferase growth in erythrocytes, 48 h; AID 504832; hit rate 5.9% among 310,000; Potency, µM (highest dose often 28.7 µM), for the others: top-dose activity change, negative = inhibition, hits mostly inhibitors; note: potency is the fitted concentration of half-maximal effect; % is set by controls: 0 for no effect and ±100 for the full control effect
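Luminescence readout; reporter = integrated firefly luciferase in P. falciparum. RBC culture at 2% hematocrit, 0.1% parasitemia final, 37 C/5% CO2; decreased signal taken as growth inhibition.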
CHX counter = counter-screen hit for Shiga toxin inhibitors, cycloheximide | cell reporter, cycloheximide protein synthesis inhibition counterscreen | max response, % | hit rate 12% among 300,000 | AID 2314; in the data active = max response mostly above about 13%, no sharp cut-off; inactive = mostly below about 14%; note: read at 38.3 µM for the half of the compounds with a filed dose; 0% is about no effect
Active calls of the source: *; ? = inconclusive; · = not tested or not shown; [ ] = dose if it differs, or a comment. Unless noted, calls come from the whole dose curve; as a rule, active = well fitted curve in the direction sought with a large enough effect; inconclusive = small, poorly fitted or top-dose-only effect, or another doubt; inactive = no such curve, though single readings can be large; an effect the other way counts as inactive or inconclusive.

SMILES	Shiga inhibitor	Sm TGR inh	NS1 function inh	Pf growth 96h	Pf growth 48h	CHX counter
O=C(COc1cccnc1[N+](=O)[O-])NCCc1ccccc1	16.3	-5.3%	0.1%	26.1%	7.0%	14.1*
O=C(O)c1ccc(NC(=S)NC(=O)C(c2ccccc2)c2ccccc2)cc1	-16.0	?	·	0.0%	?	-0.7
S=C(Nc1ccc(Br)cc1)N1CCCC1	24.2	0.2%	18.6%	81.1%	47.4%	27.0*
O=C(Nc1ccccc1)NC1CCCCC1	49.0*	-14.4%	-2.4%	45.0%	·	51.3*
CCNC(=S)Nc1ccc(-c2nc3ccccc3[nH]2)cc1	102.9*	?	·	?	117.7%	40.3*
C=CCNC(=O)/C(=C\C=C\c1ccccc1)NC(=O)c1ccccc1Cl	26.1	1.5%	-2.8%	1.3%	14.2%	-2.8
COc1cc(NC(=O)c2ccc(OC)c([N+](=O)[O-])c2)ccc1NC(=O)c1cccs1	12.6	-6.3%	7.1%	-8.5%	19.1%	-4.2
CSc1ccccc1OCc1cc(C(=O)NCc2csc(C(C)C)n2)no1	14.6	-10.6%	-4.1%	55.2%	?	16.9*
CCS(=O)(=O)N1CC(=O)N(c2ccccc2C)C(C)(C(=O)NC2CCCCC2)C1 (configuration not stated)	·	1.7%	·	·	·	·
O=C(NCC(=O)N(c1cccnc1)C(C(=O)NC1CCCC1)c1cccs1)c1cccs1 (configuration not stated)	-16.9	0.0%[57.1 µM]	2.3%	11.7µM*	-1.9%	-3.4
COc1ccc(Cc2nnc(NC(=O)c3c(-c4ccccc4)noc3C)s2)cc1	-21.6	12.4%	28.2%	55.1%	-12.2%	-5.2
CSC1=NC(NCCCO)c2c(sc3c2CC(C)(C)OC3)N1 (configuration not stated)	-15.0	-15.4%	1.8%	9.28µM*	?	-1.6
COc1ccc(/C=N/Nc2cc(C)nc3ccc(OC)cc23)c(OC)c1	14.3	-21.7%	-16.2%	?	?	-1.3
O=C(COc1ccc2ccccc2c1)N1CCNCC1	52.4*	-19.9%	2.7%	24.5%	72.4%	12.3*
Cc1ccc(Cl)cc1NC(=O)C1CC1c1ccccc1 (configuration not stated)	·	5.7%	-8.5%	9.6%	-6.9%	0.8
O=C(NC(=S)Nc1nc(-c2ccc([N+](=O)[O-])cc2)cs1)c1ccco1	51.0*	?	17.2%	?	27.7%	18.2*
Cc1ccc(SC(=O)c2c([N+](=O)[O-])c(C)nn2C)cc1	8.9	5.62µM*	-53.9%	-18.1%	-1.7%	11.6*
CSCCC(NC(=O)C1CCC(C)CC1)C(=O)Nc1ccc(NC(C)=O)cc1 (configuration not stated)	-8.6	4.9%	2.8%	?	4.7%	-2.9
COc1ccccc1-c1cc(C(=O)N/N=C\c2cnn(C)c2C)c2ccccc2n1	10.5	5.4%	-11.6%	?	3.1%	-6.4
COC(=O)c1sccc1OC(C)C(C)=O (configuration not stated)	-22.0	8.9%	-5.6%	-1.0%	-0.5%	15.8
CCC(=O)c1ccc(OCC(=O)O)cc1	35.1	-1.5%	3.7%	?	5.6%	-2.6
CN(Cc1ccccc1)C(=C(Cl)Cl)/C(=C1/NCCN1Cc1ccc(Cl)nc1)[N+](=O)[O-]	-14.5	-10.9%	-13.3%	9.28µM*	·	-4.5
CCOC(=O)N1CCN(C(=O)c2cn(CC)c3ccc(S(=O)(=O)N(C)C4CCCCC4)cc3c2=O)CC1	-9.1	-1.9%	4.5%	?	?	9.1
CN(C)S(=O)(=O)c1cccc(NC(=O)/C=C/c2ccccc2[N+](=O)[O-])c1	2.0	1.0%	·	?	-63.4%	16.6
CC1(C)[C@H]2CC[C@]1(C)[C@@H](OC(=O)C[N+]1(C)CCOCC1)C2	-3.5	16.0%	1.2%	-17.1%	0.0%	-2.9
SMILES	Shiga inhibitor	Sm TGR inh	NS1 function inh	Pf growth 96h	Pf growth 48h	CHX counter
CCC(=O)c1ccc(OCc2ccc(C#N)cc2)cc1	77.4	10.2%	1.9%	331.6%	116.8%	28.4*
Cc1ccc(O)c(C2=NNC(O)(C(F)(F)F)C2)c1 (configuration not stated)	-8.6	2.0%	-11.8%	·	13.1µM*	7.8
COc1cc(/C=C/c2nc(-c3ccccc3O)n[nH]2)cc(OC)c1OC	3.7	-0.6%	-5.9%	?	?	18.8
CCOC(=O)C1=C(c2ccccc2)NC(=O)NC1c1cc(Cl)c(O)c(OC)c1 (configuration not stated)	8.2	30.2%	·	2.4%	-7.3%	20.3
CC(C)CCNC(=O)C1CCC(Cn2c(=O)c3sccc3n(CC(=O)NC(C)C)c2=O)CC1 (configuration not stated)	·	10.3%	·	·	·	·
Cc1cccc(NC(=O)[C@H](NC(=O)[C@@H]2Cc3ccccc3CN2)c2ccccc2)c1	16.7	-2.2%	20.4%	?	-14.0%	26.3*
COc1ccccc1/C=N/NC(=O)c1ccc2c(c1)OCO2	81.3*	7.3%	-2.4%	?	?	23.7*
